Usually AC50 stands for the midpoint of the concentration-response curve, whichever way the signal moves.

Values joined by “and” are separate entries in the source; they are usually repeats but may differ in a detail not shown here. Equal entries are not always repeated. Inconclusive results are not listed. Some compounds were tested as several samples or in several runs, with calls that do not always agree. Active and inactive are the calls of the source. The calls were made as follows, unless noted: active = hit-call score of the fitted dose curve at least 0.9, where 1 is the maximum; inactive = score below 0.9.

Read-out in experiment [1]: Collagen I, COL1A1 (gene 1277)
The experiment can be described thus: BSK_MyoF_CollagenI: BioMAP Diversity Plus: MyoF Assay for Collagen I Biomarker Activity (AID 2284238). The conditions noted are these: primary human lung fibroblasts. In short, it runs like this:
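ELISA readout of Collagen I after 24 h chemical treatment of primary human lung fibroblast cultures; gain of signal scored relative to DMSO vehicle baseline.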

Read-out in experiment [2]: Collagen III, COL3A1 (gene 1281)
The experiment can be described thus: BSK_MyoF_CollagenIII: BioMAP Diversity Plus: MyoF Assay for Collagen III Biomarker Activity (AID 2284239). The conditions noted are these: primary human lung fibroblasts. A digest of the protocol:
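Lung fibroblast culture; 24 h compound exposure; collagen III by ELISA; gain-of-signal fit vs DMSO baseline.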

Experiment [3] is described as follows: CCTE_Mundy_HCI_hNP1_Casp3_7: CCTE's Caspase-Glo 3/7 Assay in human neuroprogenitor cells for Apoptosis, Mundy Lab (AID 2284240). In short, it runs like this: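 Neuroepithelial-lineage stem cells from WA09 embryonic cells were treated with chemicals after 40–44 h of culture. Twenty-four hours later, caspase-3/7 activation was detected luminescently after a 30 min room-temperature reagent step, with DMSO as baseline.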

A short description of experiment [4]: CCTE_Mundy_HCI_hNP1_CellTiter: CCTE's Cell Titer-Glo 2 Assay in human neuroprogenitor cells for Viability, Mundy Lab (AID 2284241; active = hit-call score of the fitted dose curve at least 0.9, where 1 is the maximum). In short, it runs like this:
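Measures ATP content in human neural progenitors derived from WA09 embryonic cells. Read-out at 26.5 hours after dosing, with DMSO serving as the negative control and baseline.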
(In general: In ATP-based viability assays light output follows the ATP content of the culture.)

Read-out in experiment [5]: Interleukin 17F (IL17F), IL17F (gene 112744)
The experiment can be described thus: BSK_BT_xIL17F: BioMAP Diversity Plus: BT Assay for Interleukin 17F (IL17F) Biomarker Activity (AID 2284243). Conditions: primary human B cells with PBMC. In short, it runs like this: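 Secreted IL-17F, read on LumineX xMAP beads, was taken as the endpoint. Cultures combined human B cells and peripheral blood mononuclear cells, sampled 24 hours after dosing, with DMSO serving as negative control.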

Read-out in experiment [6]: Actin alpha 1 (ACTA1), ACTA1 (gene 58)
The experiment can be described thus: BSK_MyoF_ACTA1: BioMAP Diversity Plus: MyoF Assay for Actin alpha 1 (ACTA1) Biomarker Activity (AID 2284244). The conditions noted are these: primary human lung fibroblasts. In short, it runs like this: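 Human lung fibroblast (MyoF system) cultures dosed with test chemical; alpha-SMA measured by ELISA 24 h after dosing, normalized to DMSO control. Cytotoxicity tracked in parallel cultures by SRB total-protein staining.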

Read-out in experiment [7]: Interleukin 2 (IL2), IL2 (gene 3558)
The experiment can be described thus: BSK_BT_xIL2: BioMAP Diversity Plus: BT Assay for Interleukin 2 (IL2) Biomarker Activity (AID 2284245). The conditions noted are these: primary human B cells with PBMC. In short, it runs like this:
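Human B cell plus PBMC co-culture, 24 h after chemical dosing; secreted IL-2 quantified by Luminex xMAP multiplex, fitted for signal gain against DMSO baseline.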

Read-out in experiment [8]: Basic fibroblast growth factor (bFGF), FGF2 (gene 2247)
The experiment can be described thus: BSK_MyoF_bFGF: BioMAP Diversity Plus: MyoF Assay for Basic fibroblast growth factor (bFGF) Biomarker Activity (AID 2284246). The conditions noted are these: primary human lung fibroblasts. A digest of the protocol:
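Human lung fibroblast cultures were dosed and measured 24 h later in 96-well format. bFGF biomarker levels quantified by ELISA, with activity fitted in the positive direction against DMSO.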

Experiment [9] is described as follows: CCTE_Mundy_HCI_Cortical_NOG_BPCount: CCTE's Neurite Outgrowth Assay in rat cortical cells for Branch Point Count, Mundy Lab (AID 2284237). A digest of the protocol: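 Measured 50.33 h after dosing, this morphology endpoint uses rat primary cortical cultures labelled for betaIII-tubulin. Branch points are quantified by high-content imaging, with DMSO as negative control and baseline.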

Experiment [10] can be described thus: CCTE_Mundy_HCI_Cortical_Synap_Neur_Matur_NeuronCount: CCTE's Synaptogenesis and Neurite Maturation Assay in rat cortical cells for Neuron Count, Mundy Lab (AID 2284242; active = hit-call score of the fitted dose curve at least 0.9, where 1 is the maximum). In short, it runs like this: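 Rat primary cortical cells, AraC added at DIV 5, dosed with media change from DIV 7 to DIV 12. Fixed, Hoechst-stained and immunolabelled for MAP2 and synaptophysin; neuron number counted by high-content imaging, loss fitted versus DMSO.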

`OCC(F)(F)C(F)(F)C(F)(F)C(F)F`: the result in experiment [1], in [2], in experiment [3], in experiment [4], in experiment [5] and in experiment [6] was inactive. Moreover, the outcome in experiment [7] and in [8] was inactive.
Regarding `C=CC(=O)OCC(F)(F)C(F)(F)C(F)(F)C(F)(F)COC(=O)C=C`, the AC50 was 14.4 µM (active) and 16.6 µM (active) in experiment [1]; 12.1 µM (active) and 14.6 µM (active) in experiment [2]; 4.17 µM (active) and 2.81 µM (active) in experiment [5]; 11.2 µM (active) and 9.62 µM (active) in experiment [7]; 18.2 µM (active) and 14.5 µM (active) in experiment [8]. For the same molecule, the molecule was classed as inactive in experiment [3] and in [4].
With `CCCCNc1ccccc1`, the outcome in experiment [1], in [2], in experiment [5], in [6], in experiment [7] and in [8] was inactive.
On to `CCCCCCCCC(F)(F)C(F)(F)C(F)(F)C(F)(F)C(F)(F)C(F)(F)F`, for which the result in [1], in experiment [2], in [5], in experiment [6], in [7] and in experiment [8] was inactive.
`O=C(O)C(F)(OC(F)(F)C(F)(OC(F)(F)C(F)(OC(F)(F)C(F)(F)C(F)(F)F)C(F)(F)F)C(F)(F)F)C(F)(F)F` (stereo not drawn): the result in experiment [1], in [2], in [5], in [6], in experiment [7] and in [8] was inactive.
In the case of `OCCCC(F)(F)C(F)(F)C(F)(F)C(F)(F)C(F)(F)C(F)(F)C(F)(F)F`, the AC50 in experiment [1] is 49.1 µM (active) and 52.3 µM (active); in experiment [2], 46.9 µM (active) and 52.2 µM (active); in experiment [5], 17.8 µM (active) and 18.5 µM (active); in experiment [6], 37.7 µM (active) and 44.6 µM (active); in [7], 20.5 µM (active) and 33.2 µM (active); in experiment [8], 50.9 µM (active) and 57.8 µM (active). The call in experiment [3] and in experiment [4] was inactive.
With `O=C(O)C(F)(F)C(F)(F)C(F)(F)C(F)(F)F`, the outcome in experiment [1], in [2], in experiment [5], in experiment [6], in [7] and in experiment [8] was inactive.
`FC(F)(F)C(F)(F)C(F)(F)N(C(F)(F)C(F)(F)C(F)(F)F)C(F)(F)C(F)(F)C(F)(F)F`: the outcome in experiment [1], in experiment [2], in experiment [5], in experiment [6], in experiment [7] and in experiment [8] was inactive.
For the molecule `OCC(F)(F)C(F)(F)C(F)(F)F`, the outcome in experiment [1], in experiment [2], in [3], in experiment [4], in experiment [5] and in experiment [6] was inactive. Further, the result in experiment [7] and in experiment [8] was inactive.
In the case of `FC(F)(F)C(F)(F)C(F)(F)C(F)(F)C(F)(F)C(F)(F)CC1CO1` (stereo not drawn), the result in experiment [1], in [2], in experiment [3], in [4], in experiment [5] and in experiment [7] was inactive. Moreover, the result in [8] was inactive.
Regarding `NC(=O)C(F)(F)C(F)(F)C(F)(F)C(F)(F)F`, the outcome in experiment [1], in experiment [2], in experiment [5], in experiment [6], in [7] and in [8] was inactive.
For `CCc1c(Br)c(Br)c(Br)c(Br)c1Br`, the result in experiment [1], in experiment [2], in experiment [5], in experiment [6], in experiment [7] and in [8] was inactive.
`N=C(N)C(F)(F)C(F)(F)C(F)(F)C(F)(F)C(F)(F)C(F)(F)C(F)(F)F`: the result in experiment [1], in experiment [2], in experiment [3], in experiment [4], in experiment [5] and in [7] was inactive. The result in experiment [8] was inactive. The AC50 in [5] was 31.7 µM (active); in experiment [7], 45.7 µM (active).
Turning to `FC(F)(F)C(F)(F)C(F)(F)C(F)(F)C(F)(F)C(F)(F)C(F)(F)Br`, the outcome in [1], in experiment [2], in experiment [5], in experiment [6], in experiment [7] and in experiment [8] was inactive.
`CC(CCl)OP(=O)(OC(C)CCl)OC(C)CCl` (stereo not drawn): the molecule was called inactive in experiment [9], in experiment [1], in experiment [2], in experiment [3], in experiment [4] and in experiment [10]. For the same molecule, the outcome in [5], in experiment [7] and in [8] was inactive.
With `O=S(=O)(O)C(F)(F)C(F)(F)C(F)(F)C(F)(F)C(F)(F)C(F)(F)C(F)(F)F`, the result in [1], in [2], in [5], in experiment [6], in experiment [7] and in experiment [8] was inactive.
Regarding `O=C(O)C(F)(F)C(F)(F)C(F)(F)C(F)(F)C(F)(F)C(F)(F)C(F)(F)C(F)(F)Cl`, the AC50 was 19.3 µM (active) in experiment [1]; 17.6 µM (active) and 18.3 µM (active) in [2]; 50.7 µM (active) and 43.8 µM (active) in experiment [6]. The result in experiment [3], in [4], in [5], in experiment [7] and in experiment [8] was inactive.
For `FC(F)(F)C(F)(F)C(F)(F)CI`, the result in experiment [1], in [2], in experiment [3], in [4], in [5] and in experiment [6] was inactive. Besides, the result in experiment [7] and in experiment [8] was inactive.
As to `O=P(O)(O)OCCC(F)(F)C(F)(F)C(F)(F)C(F)(F)C(F)(F)C(F)(F)F`, the result in experiment [1], in experiment [2], in experiment [3], in [4], in experiment [5] and in experiment [6] was inactive. Further, the result in experiment [7] and in experiment [8] was inactive.
For `C=C(C)C(=O)OCC(F)(F)C(F)(F)C(F)(F)F`, the outcome in [1], in [2], in [3], in experiment [4], in experiment [5] and in experiment [6] was inactive. Moreover, the result in [7] and in experiment [8] was inactive.
As to `CCO[Si](CCC(F)(F)C(F)(F)C(F)(F)C(F)(F)C(F)(F)C(F)(F)F)(OCC)OCC`, the result in [1], in [2], in [5], in experiment [6], in [7] and in experiment [8] was inactive.

Values taken from PubChem BioAssay (EPA / NIEHS).
